High-throughput results as filed in PubChem BioAssay.
MITF inh – blocks human microphthalmia-associated transcription factor; inhibition, % at 2.6 µM; AlphaScreen MITF homodimerization, bead proximity signal; actives 0.91% (n = 650,000); O75030; AID 1259374; in the data active = inhibition above about 50%;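 note: 0% = vehicle wells with protein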
GPR151 activ – activates the human receptor GPR151 | activation, % at 11.2 µM | Q8TDV0 | actives 1% (n = 650,000) | PathHunter beta-arrestin GPR151 cells, luminescence | AID 1508602; in the data active = activation above about 4.9%;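 note: 0% = median of compound wells and 100% = cells with positive control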
Target sequence (Q8TDV0 whole entry, looked up): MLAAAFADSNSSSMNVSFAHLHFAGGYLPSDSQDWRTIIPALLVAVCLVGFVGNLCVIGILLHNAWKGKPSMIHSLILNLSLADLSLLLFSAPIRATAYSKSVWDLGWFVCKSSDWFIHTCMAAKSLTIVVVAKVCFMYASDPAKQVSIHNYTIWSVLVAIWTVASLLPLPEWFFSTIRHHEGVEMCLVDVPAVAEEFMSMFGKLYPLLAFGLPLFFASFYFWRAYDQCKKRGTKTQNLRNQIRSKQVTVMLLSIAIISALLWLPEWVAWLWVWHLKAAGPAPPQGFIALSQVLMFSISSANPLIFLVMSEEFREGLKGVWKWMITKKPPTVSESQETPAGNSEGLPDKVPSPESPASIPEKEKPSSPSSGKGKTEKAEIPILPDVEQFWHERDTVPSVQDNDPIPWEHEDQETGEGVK
FBW7 act – human FBW7 E3 ligase activation, primary screen. actives 0.13% (n = 650,000). AlphaScreen FBW7–phospho-cyclin E peptide binding, activator screen. normalized activity (activation), % at 26.1 µM. Q969H0; in the data active = normalized activity above about 1.9%;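 note: purified mutant Fbw7 with reduced substrate affinity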
TEAD-YAP inh – TEAD-YAP interaction inhibition; actives 1.4% (n = 640,000); inhibition, % at 9.12 µM; HEK-TIYL cells, TEAD-Gal4/YAP UAS-luciferase luminescence; in the data active = inhibition above about 32%;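 note: 0% = median of test compound wells and 100% = reference inhibitor wells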
Numbers without * were called inactive. Hits are enriched below; roughly 3.4% of the tested compounds scored in any of these assays.

SMILES	MITF inh	GPR151 activ	FBW7 act	TEAD-YAP inh
COc1ccc(Cc2noc(-c3ccc(OC)c(OC)c3)n2)cc1OC	4.1	-0.8	0.0	1.6
NC(=O)c1ccc(-c2nc(Nc3ccc(Oc4ccccc4)cc3)c3ncn(-c4ccsc4)c3n2)cc1	15.4	0.2	0.3	5.0
O=C(/C=C/c1ccccc1)N1CCCc2ccccc21	3.2	2.0	0.0	-27.4
CCN(CC)c1ccc(C(=O)NCCO)cc1	14.4	0.5	0.3	-9.2
O=C(Nc1ccc(Cc2ccncc2)cc1)c1ccc(Br)cc1	6.4	2.6	0.2	38.8*
COc1ccc(O)c(/C=N/NC(=O)/C(=C\c2cccs2)NC(=O)c2ccccc2)c1	10.4	1.8	-0.1	58.3*
CC1=CC(C)(C)N2C(=O)C(=O)c3cc(OC(=O)COc4ccccc4)cc1c32	9.8	-1.1	0.2	62.4*
O=C1NCCN(Cc2ccc(Cl)c(F)c2)C1CC(=O)N1CCCCCC1 (stereo not drawn)	7.4	-0.1	0.1	-1.2
CCC(=O)Nc1cnc(NC(=O)c2ccc(Cl)cc2)cc1C	7.9	-0.4	0.0	-13.1
CCCCCn1c(=O)[nH]c2ccccc21	-2.3	2.2	0.1	-5.7
CC(C)(C)c1cc(C(=O)N/N=C/c2cc(Cl)ccc2O)n[nH]1	30.7	-0.4	-1.2	75.5*
Clc1nc(N2CCOCC2)nc(N(c2ccccc2)c2ccccc2)n1	17.1	-2.1	0.0	6.2
COC(=O)c1ccc2nc(Nc3nc4ccc(OC)cc4s3)sc2c1	-3.1	0.9	0.1	49.2*
O=C(COc1ccccc1Br)Nc1nccs1	12.8	-8.8	-0.1	75.0*
CCN(CC)c1ccc2c(Cl)c(Br)c(=O)oc2c1	6.0	-0.5	6.2*	0.5
COc1cc(-c2nc3cnccn3c2NC2CCCC2)cc(OC)c1OC	-1.3	0.7	0.0	32.0*
Cc1cccc(Nc2nc3nonc3nc2Nc2ccc(F)cc2)c1C	9.8	1.3	-0.1	35.0*
CCCCCOc1ccc(N/C(N)=N/c2nc(C)cc(C)n2)cc1	-1.5	1.3	0.0	37.0*
COc1cccc(S(=O)(=O)NCc2ccc(C(=O)Nc3cccnc3)cc2)c1	11.9	0.4	0.1	50.4*
O=C(O)c1ccccc1N=Nc1ccc(O)c2ncccc12	33.9	-0.3	-0.5	-8.8
CCOC(=O)N1CCC(n2c(SCC(=O)Nc3ccc(C)cc3)nc3ccccc3c2=O)CC1	3.9	-0.5	0.0	55.4*
CCOC(=O)/C(C#N)=N/Nc1ccccc1C#N	52.5*	-1.0	0.0	-8.1
CCCCCn1c(SCC(=O)N2CCCC2)nc2cc(C(=O)NCC3CCCO3)ccc2c1=O (stereo not drawn)	0.5	0.2	-0.2	7.0
Cc1ccc2cc3c(nc2c1C)OC(C)C(=O)N(Cc1ccco1)C3 (stereo not drawn)	3.6	0.9	0.0	55.6*
COc1ccc(C(=O)Nn2c(SCC(=O)c3ccccc3)nc3ccccc3c2=O)cc1	-12.1	0.4	-0.1	69.9*
SMILES	MITF inh	GPR151 activ	FBW7 act	TEAD-YAP inh
Cc1ccc(NS(=O)(=O)c2ccc3c(c2)OCCN3C)cc1C	3.5	0.9	-0.1	20.2
CC(C)c1ccc2oc(-c3ccc(Cl)c(N)c3)nc2c1	2.0	-5.9	0.1	82.9*
COc1ccc(C(=O)OCC(=O)c2ccc([N+](=O)[O-])cc2)cc1	0.8	-0.5	0.0	5.2
O=C(N/N=C/c1cc(Br)c(O)c(Br)c1)c1cc(O)c(O)c(O)c1	89.6*	1.6	-0.3	0.8
COc1ccc(N2CCN(Cc3ccc(Br)o3)CC2)cc1	52.5*	-1.3	-0.1	6.0
CCN1CCN(C(=O)c2cc3c(=O)[nH]c4ccc(C)cc4c3s2)CC1	18.4	1.0	0.0	37.4*
Cc1ccc(C(=O)CSc2nnc(C)s2)c(C)c1	-24.4	1.4	0.1	-30.8
Cc1ccc(NS(=O)(=O)c2ccc(F)cc2)cc1C	-2.6	-0.6	0.2	-13.1
CCOC(=O)/C(C#N)=N\Nc1ccccc1OC	-1.8	-0.3	-0.1	-7.1
O=[N+]([O-])c1cccc(CSc2nnnn2-c2ccccc2)c1	-2.3	1.7	-0.1	0.0
Cc1cc(C(=O)N2CCc3ccccc32)n(-c2ccccc2)n1	2.8	0.6	-0.3	35.0*
CCOC(=O)C1(CC2CCCCO2)CCN(Cc2cnc(SC)nc2)CC1 (stereo not drawn)	-0.4	2.0	0.0	-8.9
CCN1/C(=C/C=C/c2sc3c(C)cccc3[n+]2CC)Sc2c(C)cccc21	32.8	-1.0	0.2	44.4*
Fc1cccc(-c2cnc3ccc(NCCc4cccnc4)nn23)c1	20.0	1.7	-0.2	65.1*
CCc1cc2c(oc(=O)c3ccccc32)c(CN2CCN(C)CC2)c1O	-9.4	0.1	0.0	-4.8
CC(=O)Nc1ccc(Nc2nc(-c3ccc(C(=O)N4CCN(C)CC4)cc3)nc3c2ncn3-c2ccsc2)cc1	2.2	0.8	0.0	36.0*
Cc1cccc(N=c2sc(C3=c4ccccc4=NC3=O)c(O)n2-c2cccc(C)c2)c1	-2.9	0.4	0.1	1.6
CCC(=O)Oc1ccc(-c2cnc3ccccc3n2)cc1	9.1	-7.7	-0.1	41.2*
CCCNc1ccc2ncc(-c3ccc(O)cc3)n2n1	-27.1	-0.6	0.0	77.2*
O=C(O)c1ccc(NC(=O)c2ccc(Cl)cc2Cl)cc1	-19.5	1.6	0.0	45.3*
O=C(/C=C/Nc1ccccc1F)c1cccs1	10.5	-1.2	0.0	38.2*
Cc1ccc(Nc2nc3nonc3n3nnnc23)cc1C	16.0	-1.4	0.2	-8.0
O=C1N(c2ccccc2)C[C@@H]2C[C@@H](c3cc4ccccc4o3)N3CCC[C@@]123	1.4	-0.9	0.1	64.5*
Cc1cc(-c2nc(Nc3ccc(-n4cnc(N5CCOCC5)n4)cc3)ncc2Cl)no1	10.6	1.5	-0.5	39.2*
COC(=O)C1=C(C)N=c2s/c(=C\c3ccc(Cl)cc3)c(=O)n2C1c1cccs1 (stereo not drawn)	12.1	-1.0	-0.1	-2.8
SMILES	MITF inh	GPR151 activ	FBW7 act	TEAD-YAP inh
CC(=O)N1CC(C)Oc2cc(S(=O)(=O)Nc3ccccc3Cl)ccc21 (stereo not drawn)	-0.3	1.4	-0.1	4.5
O=C(/C=C\Nc1ccc2c(c1)OCO2)c1ccccc1	1.9	0.5	0.4	73.8*
Cc1nc2sccn2c1/C=C(\C#N)c1nc(-c2ccccc2)cs1	-6.5	-1.6	0.5	0.3
CNc1ccccc1C(=O)OCc1ccc([N+](=O)[O-])cc1	-6.3	-1.4	-0.2	-16.4
O=C(O)CCN1C(=O)/C(=C/c2ccc([N+](=O)[O-])o2)SC1=S	56.3*	-1.0	-0.2	20.9
CCCCCCCCNC(=O)c1ccc([N+](=O)[O-])o1	1.4	0.4	-0.2	34.7*
COc1cccc(C(=O)Nc2ccc(S(=O)(=O)Nc3ncccn3)cc2)c1	3.0	0.1	0.0	7.8
COc1ccc(S(=O)(=O)Nc2cccc(SC)c2)cc1C	9.8	-0.4	0.0	2.8
COc1ccc(-n2c(/C=C/N(C)C)c([N+](=O)[O-])c3ccc(O)c(COC(C)=O)c32)cc1	15.2	0.0	0.5	11.6
CC(C)CC(NS(=O)(=O)c1cccc(C(F)(F)F)c1)C(=O)OCC(=O)c1ccc[nH]1 (stereo not drawn)	-1.8	-0.8	0.0	5.6
COCCNc1ccc2ncc(-c3ccc(O)cc3)n2n1	-22.0	0.6	0.3	58.3*
